# Bioassay records from PubChem BioAssay.
# In the library only some 6.6% were active in any assay of this set; here they are far more common.
# KB-V1 cytotox: qHTS assay for MDR1-selective chemotherapeutics: Primary screen using the drug-selected MDR subline cells KB-V1; KB-V1 MDR cells viability, CellTiter-Glo, 72 h; Potency, µM (titrated, usually from 46.1 µM), most hits filed as cytotoxic; 400,000 tested, 3.4% active; AID 1347076, 2019; note: % is set by controls: 0 for no effect and ±100 for the full control effect; nearly all actives have a fitted effect of over 60% in size
#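 Potencies derive from concentration-effect curves fitted to normalized luminescence (CellTiter-Glo) of KB-V1 cells treated for 72 h at 37 degrees C in phenol-red-free DMEM containing 10% FBS.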
# RGS4 inhibitor: Inhibitors of Regulator of G Protein Signaling (RGS) 4: qHTS | Potency, µM (titrated, usually from 114 µM), for the others: top-dose activity change, negative = inhibition, most hits filed as inhibitors | Transcreener GDP fluorescence polarization, RGS4-accelerated GTP hydrolysis | AID 504845, 2011 | 390,000 tested, 0.039% active; note: % is set by controls: 0 for no effect and ±100 for the full control effect; nearly all actives have a fitted effect of over 75% in size
# Target sequence (P49798 whole entry, looked up): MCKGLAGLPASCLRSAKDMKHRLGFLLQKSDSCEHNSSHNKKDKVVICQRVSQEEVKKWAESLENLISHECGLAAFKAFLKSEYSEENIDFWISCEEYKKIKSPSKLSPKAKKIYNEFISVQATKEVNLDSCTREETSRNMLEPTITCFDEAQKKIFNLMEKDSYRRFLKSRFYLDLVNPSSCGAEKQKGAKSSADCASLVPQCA
#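 MLSMR compounds (23 nl, pin-transferred) preincubated 10 min at room temperature with a 500nM (2x) first reagent, then RGS4 at 900nM (2x) plus Transcreener GDP mix added; fluorescence polarization (620/688 nm) read before and after 90 min at 30 °C.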
# TSG101-PTAP inh: qHTS Assay for Iinhibitors of HIV-1 Budding by Blocking the Interaction of PTAP/TSG101. Tumor susceptibility gene 101 protein (Homo sapiens), Q99816. Fluorescence polarization, FITC-PTAP peptide / Tsg101 binding. Potency, µM (titrated, usually from 115 µM), inactives show at the highest dose activity change, negative = inhibition, usual class: inhibitors. 340,000 tested, under 10 active; active = well fitted inhibition curve with a large enough effect in the main read-out, with a control signal flat, not every such curve was filed as active; inconclusive = small, poorly fitted or top-dose-only effect, or effect the other way, or a change in a side signal; inactive = no such curve, though single readings can be large or run the other way; note: % of control where 0% means no effect
#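 Steps: Tsg101 binding domain dispensed (10 uM final), compounds pinned in DMSO, FITC-labeled PTAP-motif peptide added (50 nM final); after 20 min binding at room temperature, polarization measured.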
# MCF10A rerep: A quantitative high throughput screen for small molecules that induce DNA re-replication in MCF 10a normal breast cells. MCF 10A DNA re-replication, Hoechst nuclear intensity, 48 h. Potency, µM (top dose mostly 46.1 µM), for the others: at the highest dose activity, positive = re-replication, actives largely listed as activators. 350,000 tested, 2.9% active. AID 624296, 2012; note: % of control where 0% means no effect; nearly all actives have a fitted effect of over 50% in size
# SW480 rerep: A quantitative high throughput screen for small molecules that induce DNA re-replication in SW480 colon adenocarcinoma cells; SW480 DNA re-replication, Hoechst DNA content imaging, 48 h; Potency, µM (top dose mostly 46.1 µM), without a hit: at the highest dose re-replication activation, usual class: activators; 340,000 tested, 1.8% active; note: % of control where 0% means no effect; nearly all actives have a fitted effect of over 55% in size
#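 Compounds, transferred as 23 nL by pin tool, were incubated with cells for 48 hr; DNA content per nucleus was then quantified by Hoechst staining and fluorescence plate imaging.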
# KB-3-1 cytotox: qHTS assay for MDR1-selective chemotherapeutics: Primary screen using the parental adenocarcinoma cell KB-3-1; KB-3-1 viability, CellTiter-Glo ATP luminescence, 72 h; Potency, µM (series often up to 46.1 µM), most hits filed as cytotoxic; 400,000 tested, 1.4% active; AID 1347075, 2019; note: % is set by controls: 0 for no effect and ±100 for the full control effect; nearly all actives have a fitted effect of over 60% in size
#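 Screening of KB-3-1 cells (DMEM, 10% FBS, phenol-red free) ran from lowest to highest compound concentration; after 72 h at 37 °C viability was read luminescently and curves fitted.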
# Starred values were filed as active, the others as inactive; i = inactive; ? = inconclusive; nt = no result given; [ ] = dose if it differs, or a comment. Unless noted, calls come from the whole dose curve; as a rule, active = well fitted curve in the direction sought with a large enough effect; inconclusive = small, poorly fitted or top-dose-only effect, or another doubt; inactive = no such curve, though single readings can be large; an effect the other way counts as inactive or inconclusive. Potency is the fitted concentration of half-maximal effect.
SMILES,KB-V1 cytotox,RGS4 inhibitor,TSG101-PTAP inh,MCF10A rerep,SW480 rerep,KB-3-1 cytotox
Cc1cc(C)nc(NN=CC2=C(N3CCOCC3)/C(=C/c3ccc(Cl)cc3)CC2)n1,i,-42%,-2%,?,21µM*,i
CCCN(CCC)C(=O)c1c[nH]c2ccc(S(=O)(=O)N(C)c3ccc(Cl)cc3)cc2c1=O,?,17%,nt,nt,nt,i
COC(=O)c1ccc(NC(=O)CC2C(=O)N(c3ccc(F)cc3)C(=O)N2Cc2ccc(OC)cc2)cc1 (configuration not stated),nt,-10%,nt,nt,nt,nt
Nc1cc(=O)[nH]c(=S)[nH]1,i,nt,nt,nt,nt,i
CNC(=S)N(CCc1c(C)[nH]c2ccc(C)cc12)Cc1ccco1,i,-14%,1%,?,-6%,i
Cc1ccc(-c2cn(S(=O)(=O)c3ccc(C)cc3)nc2N)cc1,13µM*,-4%,0%,?,-3%,i
C=CCN1C(C(=O)c2ccccc2)=C(OC(=O)COc2ccccc2)c2ccccc2S1(=O)=O,12µM*,-3%,-1%,?,?,?
C=CCN(Cc1nc(-c2ccc(OC)cc2)no1)C(=O)c1ccc2c(c1)OCO2,21µM*,-3%,-1%,18%,0%,i
C=CCN(C)CC/C=C1\c2ccccc2CSc2ccccc21,i,6%,-4%,8%,0%[9.22 µM],i
O=C(NC12CC3CC(CC(C3)C1)C2)c1ccc(N2CCNCC2)c([N+](=O)[O-])c1,23µM*,-34%,1%,10%,?,18µM*
CCOC(=O)C1CCCN(CC(O)COc2ccc(OC)cc2C(C)(C)C)C1 (configuration not stated),i,-4%,-16%,9%,-1%,i
CCc1ccc(S(=O)(=O)N2CCN(c3ccc(Cl)c(Cl)c3)CC2)cc1,?,-14%,nt,nt,nt,?
Nc1c(C(=O)Nc2ccc3c(c2)OCCO3)nnn1Cc1cccc(Cl)c1,i,-5%,-4%,?,-91%,16µM*
CCOC(=O)c1c(Nc2ccc(OC)cc2)nnc(-c2ccccc2)c1-c1ccccc1,i,-9%,nt,nt,nt,?
CC(C)C(=O)NC(c1ccco1)c1ccc2cccnc2c1O (configuration not stated),4.6µM*,6%,-4%,?,3.7µM*,4.1µM*
O=[N+]([O-])c1c(Nc2cccc(O)c2)cc(Cl)c2nonc12,?,-69%[56.9 µM],-4%,?,?,18µM*
CN1CCN(C(=O)c2ccc(Oc3ccc([N+](=O)[O-])cc3)cc2)CC1,?,24%,-2%,16%,0%,i
Nc1c(-c2ccccc2)c(CSc2nc3ccccc3[nH]2)nn1-c1cccc(Cl)c1,?,-2%,-5%,?,?,23µM*
O=C1C=CC(=O)C(C2=C3C(=O)N(CCc4ccccc4)CC(=O)N3CCC2)=C1,i,?,-4%,7.3µM*,?,i
Cc1ccc2nc(NC(=O)CSc3nccn3Cc3ccc(Cl)cc3)sc2c1,nt,-25%,nt,nt,nt,nt
Cn1c(CNc2ccc(Br)cc2)nc2ccccc21,15µM*,8%,-3%,22%,4%,?
Cc1cc(-c2ccco2)c(C#N)c2nc3ccccc3n12,i,-5%[11.4 µM],?,18µM*,9%,?
O=C1CC(C(=O)N(c2ccc(F)cc2)C(C(=O)NC2CCCC2)c2ccccn2)CS1 (configuration not stated),12µM*,8%,-9%,5%,-5%,i
